AmpC inh no detg: inhibitors of E. coli AmpC beta-lactamase without detergent | P00811 | AmpC nitrocefin hydrolysis, absorbance 480 nm, 0.0001% Triton | Potency, µM (titrated, usually from 57.1 µM), for inactives: top-dose activity change, negative = inhibition, usual class: inhibitors | 330,000 tested, 0.52% active | AID 485341;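 further: plate controls were no compound for no effect and no enzyme for full effect; nearly all actives have a fitted effect of over 20% in size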
Target sequence (P00811 whole entry, looked up): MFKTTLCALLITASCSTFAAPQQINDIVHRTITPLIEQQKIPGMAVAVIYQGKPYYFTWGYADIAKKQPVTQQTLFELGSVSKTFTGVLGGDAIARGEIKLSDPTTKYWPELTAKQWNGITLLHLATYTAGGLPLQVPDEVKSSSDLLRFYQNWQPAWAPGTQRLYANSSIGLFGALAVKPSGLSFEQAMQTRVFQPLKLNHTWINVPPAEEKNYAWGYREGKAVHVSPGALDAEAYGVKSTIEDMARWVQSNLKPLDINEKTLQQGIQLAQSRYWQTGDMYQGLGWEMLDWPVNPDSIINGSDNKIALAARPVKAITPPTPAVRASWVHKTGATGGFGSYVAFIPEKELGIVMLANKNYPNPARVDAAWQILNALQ
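20 mM phosphate pH 7.0 + 0.01% (detergent screen) or 0.0001% Triton X-100; 5.3 nM AmpC reagent; cpd preinc 15 min RT; nitrocefin (800 uM stock) to start; A480 q20 s × 4 min; Activity was normalised to no-enzyme and no-compound control wells.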
AmpC inh detg: blocks E. coli AmpC beta-lactamase in detergent assay. AmpC hydrolysis of nitrocefin, absorbance 480 nm, 0.01% Triton. AID 485294. 370,000 tested, 0.041% active. P00811. Potency, µM (top dose mostly 114 µM), for the others: top-dose activity change, negative = inhibition, actives largely listed as inhibitors;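 further: 0% = no-compound wells and -100% = no-enzyme wells; nearly all actives have a fitted effect of over 25% in size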
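AmpC (5.3 nM in the dispensed reagent) in 20 mM phosphate pH 7.0 with 0.01% (detergent screen) or 0.0001% Triton X-100 was preincubated with compounds for 15 min at room temperature. Nitrocefin was then added from an 800 uM solution, and hydrolysis was followed at 480 nm.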
Pf growth 96h: P. falciparum growth inhibition at 96 hour, primary screen for plastid delayed-death inhibitors | 320,000 tested, 6.9% active | Potency, µM (series often up to 28.7 µM), for the others: top-dose activity change, negative = inhibition, usual class: inhibitors | P. falciparum luciferase reporter growth, 96 h; further: on the % scale 0 is the no-effect control and ±100 the full control effect
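P. falciparum expressing integrated firefly luciferase grown in erythrocytes (2% hematocrit, 0.05% parasitemia final) with compounds for 96 hours at 37 C, 5% CO2. Growth inhibition read as loss of luminescence after adding luciferase detection reagent.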
Pf growth 48h: inhibits P. falciparum growth in the first generation, 48 h; P. falciparum luciferase growth in erythrocytes, 48 h; AID 504832; 310,000 tested, 5.9% active; Potency, µM (series often up to 28.7 µM), for inactives: at the highest dose activity change, negative = inhibition, most hits filed as inhibitors; further: on the % scale 0 is the no-effect control and ±100 the full control effect
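A one-generation exposure of luciferase-tagged malaria parasites in RPMI 1640/Albumax erythrocyte culture, 37 C and 5% CO2. Inhibition is inferred from decreased luminescence after adding detection reagent.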
SARS PLpro yeast: blocks SARS-CoV papain-like protease in a yeast assay | Potency, µM (titrated, usually from 32.9 µM), without a hit: at the highest dose activity, positive = growth rescue, hits mostly activators | S. cerevisiae expressing SARS-CoV PLpro, growth rescue | 330,000 tested, 0.19% active; calls by dose curve; further: 0% is about no effect; nearly all actives have a fitted effect of over 55% in size
Sm TGR block: blocks Schistosoma mansoni thioredoxin glutathione reductase; Q962Y6; purified TGR, DTNB reduction, TNB absorbance 405 nm; Potency, µM (titrated, usually from 114 µM), inactives show at the top dose activity change, negative = inhibition, most hits filed as inhibitors; 360,000 tested, 3% active; AID 485364; further: on the % scale 0 is the no-effect control and ±100 the full control effect; nearly all actives have a fitted effect of over 60% in size
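Kinetic colorimetric format: TGR-catalysed, NADPH-driven DTNB reduction monitored via TNB absorbance. Enzyme dispensed at 20 nM; compound exposure 15 min at room temperature before reaction start.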
The depositor's hits bear a star; [ ] = another dose, or the depositor's remark. Hits are enriched below; roughly 12% of the tested compounds scored in any of these assays. Unless noted, the call rests on the fitted dose curve; in most records, active means well fitted curve in the direction sought with a large enough effect; inconclusive means small, poorly fitted or top-dose-only effect, or another doubt; inactive means no such curve, though single readings can be large; an effect the other way counts as inactive or inconclusive. Potency means the concentration at half of the fitted maximal effect.

Results for CCOc1cccc(CN2CCCC(N3CCc4ccccc4C3)C2)c1O (stereo unspecified) ?
AmpC inh no detg: 40%; AmpC inh detg: -1%; Pf growth 96h: -19%; Pf growth 48h: 1.7µM*; SARS PLpro yeast: 6%; Sm TGR block: inconclusive

What do the screens show for `CC(C)=CCN1CCNC(=O)C1CC(=O)NCc1nc(C)c(C)s1` (stereo unspecified)?
AmpC inh no detg: 30%; AmpC inh detg: -5%; Pf growth 96h: 2.3µM*; Pf growth 48h: 0%; SARS PLpro yeast: 1%; Sm TGR block: -17%

How did Oc1ccc(C[C@@H]2CNCCN2CCc2cccc3ccccc23)cc1 do in these assays?
AmpC inh no detg: 33%; AmpC inh detg: -14%; Pf growth 96h: inconclusive; Pf growth 48h: 13µM*; SARS PLpro yeast: -2%; Sm TGR block: -13%

How did COc1cc2cccc(OC)c(=O)c2c(O)c1OC do in these assays?
AmpC inh no detg: -10%; AmpC inh detg: inconclusive; Pf growth 96h: 101%; Pf growth 48h: 58%; SARS PLpro yeast: -1%; Sm TGR block: -10%

How did CC1C(=O)N(Cc2ccc([N+](=O)[O-])cc2)c2ccccc2N1C(=O)c1c(F)cccc1F (stereo unspecified) do in these assays?
AmpC inh no detg: 1%; AmpC inh detg: -5%; Pf growth 96h: inconclusive; Pf growth 48h: 9.3µM*; SARS PLpro yeast: -2%; Sm TGR block: 5%

How did CCNc1nc(OC)nc(Oc2ccc(=O)n(-c3ccccc3)n2)n1 do in these assays?
AmpC inh no detg: -7%; AmpC inh detg: -6%; Pf growth 96h: 0%[5.75 µM]; Pf growth 48h: 0.93µM*; SARS PLpro yeast: inconclusive; Sm TGR block: 2%

How did O=C(Nc1nc2c(s1)CN(Cc1ccccc1)CC2)c1cccc(S(=O)(=O)N2CCc3ccccc32)c1 do in these assays?
AmpC inh no detg: 1%; AmpC inh detg: -6%; Pf growth 96h: 8.3µM*; Pf growth 48h: inconclusive; SARS PLpro yeast: 9%; Sm TGR block: -20%

How did N#CC1=C(N)Oc2c(c(=O)sc3ccccc23)C1c1cccnc1 (stereo unspecified) do in these assays?
AmpC inh no detg: -16%; AmpC inh detg: 2%; Pf growth 96h: 12%; Pf growth 48h: -4%; SARS PLpro yeast: -1%; Sm TGR block: 1%

What do the screens show for `CC(C)(C)c1cc(CN2CCC(O)CC2)cc(C(C)(C)C)c1O`?
AmpC inh no detg: 19%; AmpC inh detg: -3%; Pf growth 48h: -6%; SARS PLpro yeast: -7%; Sm TGR block: 7.9µM*

Results for COc1ccc(Br)cc1C1CC(=O)N2CN(Cc3ccccc3)CSC2=C1C#N (stereo unspecified) ?
AmpC inh no detg: -41%; AmpC inh detg: inconclusive; Pf growth 96h: 20%; SARS PLpro yeast: -1%; Sm TGR block: 0%

How did O=S(=O)(c1ccc(SCc2ccccc2F)nc1)N1CCCC1 do in these assays?
AmpC inh no detg: -21%; AmpC inh detg: -6%; Pf growth 96h: -11%; Pf growth 48h: -18%; SARS PLpro yeast: 0%; Sm TGR block: -2%

How did Brc1ccc(CNc2nc3ccccc3n2CCN2CCCCC2)cc1 do in these assays?
AmpC inh no detg: 13%; AmpC inh detg: -7%; Pf growth 96h: 13µM*; Pf growth 48h: inconclusive; SARS PLpro yeast: -1%; Sm TGR block: 11%

What do the screens show for `CC(=O)c1ccc(S(=O)(=O)N2CCN(C(=O)CCC3CCCC3)CC2)cc1`?
AmpC inh no detg: 20%; AmpC inh detg: 0%; Pf growth 96h: inconclusive; Pf growth 48h: inconclusive; SARS PLpro yeast: -2%; Sm TGR block: -3%

What do the screens show for `COc1ccc(OC)c(NC(=O)CSc2nnnn2-c2ccc3c(c2)OCO3)c1`?
AmpC inh no detg: inconclusive; AmpC inh detg: -3%; Pf growth 96h: 36%; Pf growth 48h: inconclusive; SARS PLpro yeast: 2%; Sm TGR block: -2%

Results for COc1cccc(N2CCN(C(=O)Cn3cnc4onc(-c5ccc(F)cc5)c4c3=O)CC2)c1 ?
AmpC inh detg: -1%; Sm TGR block: 0%

What do the screens show for `O=S(=O)(Nc1nc(-c2ccccc2)cs1)c1cccc(C(F)(F)F)c1`?
AmpC inh no detg: -30%; AmpC inh detg: -2%; Pf growth 96h: 0%; Pf growth 48h: 35%; SARS PLpro yeast: -5%; Sm TGR block: -24%

High-throughput results deposited in PubChem by National Center for Advancing Translational Sciences (NCATS).
